# Laboratory results: PubChem BioAssay (Tox21)
# Inconclusive results are not listed. Values without a mark were called inactive. Active and inactive are the calls of the source. The call rests on the fitted dose curve; in most records, active means well fitted cell-killing curve with a large enough effect in the repeat runs; inconclusive means weak or mixed curves, or effect the other way; inactive means flat fitted curve, though single readings scatter.
# Assay: Caspase-3/7 induction in HepG2 cells by small molecules, qHTS cell viability counter screen (AID 1346981); further: nearly all actives have a fitted effect of over 30% in size
# Details: CellTiter-Fluor fluorescence, 17 h; series mostly up to 92.4 µM; activity change, negative = cytotoxicity: at the top concentration
# Description: U.S. Tox21 Program National Center for Advancing Translational Sciences [NCATS] NIH Chemical Genomics Center [NCGC] U.S. Environmental Protection Agency [EPA] National Institutes of Environmental Health Sciences [NIEHS] National Toxicology Program [NTP] U.S. Food and Drug Administration [FDA] Tox21 Assay Overview: Apoptosis is a process of programmed cell death and plays a central role in the development of multicellular organisms. It is a highly regulated process and induces cell death by activating caspases, which are the members of cysteine aspartic acid-specific protease (caspase) family. Caspases involved in apoptosis are classified by their mechanism of action as initiator caspases (caspase-2, -8, -9 and -10) and executioner caspases (caspase-3, -6, and -7). Inhibition of apoptosis results in number of cancers, autoimmune diseases, inflammatory diseases and viral infection. To identify small molecule compounds that induce apoptosis, a homogeneous, luminescent Caspase-Glo 3/7 assay was used. Wild type HepG2 cells were used to screen Tox21 libraries for identifying caspase-3/7 activity inducers. Also cytotoxicity of the compounds was tested in parallel by measuring the cell viability using CellTiter-Fluor assay system in the same wells.
# Tox21 Assay Protocol Summary: HepG2 cells were dispensed at 2,000 per well in 5uL of culture medium into white solid bottom 1536-well plates (Corning Life Sciences, Corning, NY) using a Multidrop Combi (Thermo Scientific, Waltham, MA) dispenser. The assay plates were incubated at 37 C and 5% CO2 for 5hr, and then 23nL of compounds dissolved in DMSO and positive control were transferred using a Pintool station ([…], San Diego, CA). The assay plates were incubated at 37C and 5% CO2 for 17hr. For cytotoxicity read, after 16hr incubation at 37C, 1uL CellTiter-Fluor reagent (Promega Corporation, Madison, WI) was added to each well of the assay plates using Flying Reagent Dispenser (FRD, Aurora Discovery, San Diego, CA). After 1hr incubation at 37C and 5% CO2, the fluorescence signal was quantified using a ViewLux plate reader (PerkinElmer, Shelton, CT).
# On the % scale 0 is the no-effect control and ±100 the full control effect; potency means the concentration at half of the fitted maximal effect.
Structure (SMILES),"activity change, negative = cytotoxicity",Potency
BrC(Br)C(Br)(Br)Br,0.496%,
ClC(Cl)=C(Cl)Cl,-0.359%,
O=[N+]([O-])c1cc(C(F)(F)F)c(Cl)c([N+](=O)[O-])c1Cl,,61.1 µM (active)
S=C=Nc1cccc2ccccc12,,60.5 µM (active)
COC(=O)N(C(=O)N1COC2(C(=O)OC)Cc3cc(Cl)ccc3C2=N1)c1ccc(OC(F)(F)F)cc1 (stereo not given),4.43% [at 42.5 µM],
CC(C)(COCC1CO1)COCC1CO1 (stereo not given),0.215%,
C[C@]12CC[C@@H]3c4ccc(OC(=O)N(CCCl)CCCl)cc4CC[C@H]3[C@@H]1CC[C@@H]2O,4.64% [at 42.5 µM],
CC(C)OC(=O)C(O)(c1ccc(Cl)cc1)c1ccc(Cl)cc1,-4.39%,
COCC(=O)N(c1c(C)cccc1C)[C@H](C)C(=O)OC,-1.28%,
C[C@]12Cc3nonc3C[C@@H]1CC[C@@H]1[C@@H]2CC[C@@]2(C)[C@H]1CC[C@]2(C)O,-0.774% [at 42.5 µM],
CN(C)CCc1c[nH]c2cccc(O)c12,-4.7%,
CCN,9.5%,
Nc1ccccc1C(=O)OC/C=C/c1ccccc1,-9.85%,
CC(C)[C@H](C(=O)O[C@H](C#N)c1cccc(Oc2ccccc2)c1)c1ccc(Cl)cc1,7.9%,
COc1cccc2c1C(=O)c1c(O)c3c(c(O)c1C2=O)C[C@@](O)(C(=O)CO)CC3OC1CC(N2CCOC(OC)C2)C(O)C(C)O1 (stereo not given in full),,16.8 µM (active)
CCCCCCCCCCCCCCCCCCn1cc[n+](C)c1,,68.2 µM (active)
COP(N)(=S)OC,-0.298%,
Cc1cc(C(C)(C)c2cc(C)c(O)c(C)c2)cc(C)c1O,,52.7 µM (active)
CN(C)CCc1c[nH]c2ccc(O)cc12,2.47%,
c1ccc(OCC2CO2)cc1 (stereo not given),9.47%,

Structure (SMILES),"activity change, negative = cytotoxicity",Potency
COc1ccc([N+](=O)[O-])cc1O,-20.5% [at 42.5 µM],
CCC[CH2][Sn]([CH2]CCC)([CH2]CCC)[O]C(=O)c1ccccc1,,4.86 µM (active)
CN(C)c1ccc(N=Nc2ccccc2)cc1,,48.6 µM (active)
CCS(=O)(=O)c1cccnc1S(=O)(=O)NC(=O)Nc1nc(OC)cc(OC)n1,6.23%,
C[C@@H]1O[C@@H](O[C@H]2C[C@@H](O)[C@]3(CO)[C@H]4[C@H](O)C[C@]5(C)[C@@H](C6=CC(=O)OC6)CC[C@]5(O)[C@@H]4CC[C@]3(O)C2)[C@H](O)[C@H](O)[C@H]1O,,inactive
N#CCCSCCC#N,-1.1%,
CCOC(=O)c1ccccc1S(=O)(=O)NC(=O)Nc1nc(Cl)cc(OC)n1,0.2%,
N#Cc1c(-c2ccc(Cl)cc2)[nH]c(C(F)(F)F)c1Br,,27.3 µM (active)
Cc1ccc(OP(=O)(Oc2ccccc2)Oc2ccccc2)cc1,-0.0453%,
CN(CCCC(=O)c1cccnc1)N=O,-1.53%,
CCCCCCCCCCCCCN1CC(C)OC(C)C1 (stereo not given),-3.67%,
CCOP(=S)(OCC)SCS(=O)(=O)C(C)(C)C,3.77%,
CC(C)CCCCCCCOP(=O)(Oc1ccccc1)Oc1ccccc1,-1.34%,
Fc1cccc(Cl)c1CCl,6.49%,
O=c1[nH]c2ccccc2n1C1CCN(CCCC(c2ccc(F)cc2)c2ccc(F)cc2)CC1,,54.5 µM (active)
CC(O)C#N (stereo not given),4.4%,
OC(Cc1ccccc1Cl)(Cn1cncn1)C1(Cl)CC1 (stereo not given),-1.5%,
CCCN(CC)CC1COC2(CCC(C(C)(C)C)CC2)O1 (stereo not given),0.531%,
CC(=O)c1ccc(-c2ccccc2)cc1,-6.26%,
O=C/C(Cl)=C(/Cl)C(=O)O,-23.9%,
